Source: PubChem BioAssay (The Scripps Research Institute Molecular Screening Center)
Hits are enriched below; roughly 1.8% of the tested compounds scored in any of these assays.
Fam108B counter: mouse Fam108B serine hydrolase inhibitors, primary screen, counter-screen for RBBP9 inhibitor project, biochemical, fluorescence polarization; recombinant Fam108B, FP-Rh probe fluorescence polarization; inhibition, % at 9.51 µM; 300,000 tested, 0.33% active; AID 1947, 2009;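 active means inhibition above the screen mean inhibition plus 3 SD, computed separately per campaign, cut at about 18% in these data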;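 further: inhibitors lower polarization as less probe binds the enzyme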
PAD4 FP inh: human PAD4 inhibitors, primary screen, biochemical, fluorescence polarization, 1536-well format; recombinant PAD4, RCA probe fluorescence polarization; AID 485272, 2010; 330,000 tested, 0.41% active; Protein-arginine deiminase type-4 (Homo sapiens), Q9UM07; inhibition, % at 6.36 µM;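 active means percent inhibition above a cutoff equal to the mean of all tested compounds plus 3 SD, cut at about 15% in these data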;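 further: 0% = PAD4 with RCA probe and DMSO and 100% = probe without PAD4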
LYPLA1 inh: LYPLA1 inhibitors, primary screen, counter-screen for PME1 inhibitor project, biochemical, fluorescence polarization, FP-Rh probe ABPP; Acyl-protein thioesterase 1 (Homo sapiens), O75608; recombinant LYPLA1; inhibition, % at 5.9 µM; 320,000 tested, 0.16% active; AID 2174, 2009;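 active means inhibition above the mean of all tested compounds plus 3 SD, set per campaign, cut at about 14% in these data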;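 further: inhibitors block serine hydrolase probe labeling of LYPLA1 so polarization falls; 0% = enzyme with DMSO and 100% = wells lacking LYPLA1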
LYPLA2 counter: LYPLA2 inhibitors, primary screen, counter-screen for PME1 inhibitor project, biochemical, fluorescence polarization, FP-Rh probe ABPP | Acyl-protein thioesterase 2 (Homo sapiens), O95372 | recombinant LYPLA2 | inhibition, % at 5.9 µM | 320,000 tested, 0.38% active;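 active means inhibition above the screen-wide mean plus 3 SD, limit set per campaign, cut at about 26% in these data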;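 further: 0% = LYPLA2 with DMSO and 100% = wells lacking LYPLA2 enzyme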
Target sequence (O95372 whole entry, looked up): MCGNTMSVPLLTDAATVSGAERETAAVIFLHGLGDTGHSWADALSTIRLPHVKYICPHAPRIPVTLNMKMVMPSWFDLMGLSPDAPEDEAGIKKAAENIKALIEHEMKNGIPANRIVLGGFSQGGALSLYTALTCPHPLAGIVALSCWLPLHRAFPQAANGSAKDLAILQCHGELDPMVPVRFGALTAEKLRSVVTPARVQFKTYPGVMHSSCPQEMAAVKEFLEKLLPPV
GSTO1 inh: inhibitors of recombinant GSTO1, primary screen, counter-screen for RBBP9 inhibitor project, biochemical, fluorescence polarization. activity-based probe fluorescence polarization. inhibition, % at 5.96 µM. 300,000 tested, 1.1% active. AID 1974, 2009;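 active means inhibition above the campaign mean inhibition plus 3 SD, cut at about 35% in these data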;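 further: 0% = GSTO1-1 with DMSO and 100% = wells lacking GSTO1-1 enzyme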
Target sequence (P78417 whole entry, looked up): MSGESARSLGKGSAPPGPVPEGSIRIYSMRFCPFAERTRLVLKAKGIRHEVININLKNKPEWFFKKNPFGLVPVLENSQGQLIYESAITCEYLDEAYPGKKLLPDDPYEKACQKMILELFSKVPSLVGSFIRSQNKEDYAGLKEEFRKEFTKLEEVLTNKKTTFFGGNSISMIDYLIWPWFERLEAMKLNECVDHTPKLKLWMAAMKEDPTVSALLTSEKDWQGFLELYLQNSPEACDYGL
PME-1 inh: PME-1 inhibitors via competitive probe labeling, primary screen, biochemical, fluorescence polarization, FP-Rh probe, HTS; Protein phosphatase methylesterase 1 (Homo sapiens), Q9Y570; recombinant PME-1; inhibition, % at 5.9 µM; 320,000 tested, 0.53% active; AID 2130, 2009;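 active means inhibition above the campaign mean of all compounds plus 3 SD, cut at about 26% in these data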;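 further: competitive labeling of PME-1 active site by serine hydrolase directed probe; 0% = PME-1 with DMSO and 100% = wells lacking PME-1 enzyme; inhibitors block probe labeling so polarization falls and inhibition rises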
* = called active by the depositor; nt = no result given.

SMILES	Fam108B counter	PAD4 FP inh	LYPLA1 inh	LYPLA2 counter	GSTO1 inh	PME-1 inh
COC(=O)/C(=C(O)\C=C\c1ccccc1[N+](=O)[O-])c1nc2ccccc2[nH]1	5	-1	-9	-10	4	29*
Cc1cc(C(=O)N/N=C/c2ccc(-c3cccc(Cl)c3Cl)o2)n[nH]1	-10	1	-7	-12	-8	-12
O=C(Cc1c(F)cccc1Cl)OCC(=O)N1CCN(c2ccccc2)CC1	nt	1	nt	nt	nt	nt
COc1ccc(N/C=C2/CCCCC2=O)cc1	4	-6	-1	3	5	1
CCOc1ccccc1C(=O)NCC(=O)OCC(=O)N1CCCC1	nt	-2	nt	nt	nt	nt
Cc1ccccc1N(CC(=O)NCc1ccc2c(c1)OCO2)C(=O)C1CSC(=O)C1 (centres undefined)	-2	-1	4	-2	3	7
O=C(CCl)Nc1ccc(N2CCCCCC2)cc1	3	2	-1	-2	95*	-4
Cc1ccc(C(=O)N/C(=C\c2ccc(-c3ccccc3[N+](=O)[O-])o2)C(=O)NCCCN2CCOCC2)cc1	3	-11	4	5	36*	12
Cc1nc(NC(=O)COC(=O)CNC(=O)c2ccco2)c(Cl)cc1Cl	nt	-3	nt	nt	nt	nt
Oc1[nH]c2ccccc2c1C=Nc1ccc2c(c1)OCO2	2	3	0	-1	-1	31*
Cc1ccc(C2C(C#N)=C(N)Oc3n[nH]c(-c4ccccc4)c32)o1 (centres undefined)	5	-14	-1	-1	45*	-1
COc1ccc(CNc2nc3nc(-c4ccccc4)cc(=O)n3[nH]2)cc1OC	-1	-1	1	-2	-9	-7
Cc1c(NS(=O)(=O)c2ccc(N)cc2)c(=O)n(-c2ccccc2)n1C	-2	-2	-3	-3	5	-3
CCC(C(=O)NCCCN1CCOCC1)n1c2ccccc2c2nc(=O)cc(C)n21 (centres undefined)	-1	0	1	-1	3	0
O=C(O)c1ccccc1O	-4	-9	-2	-3	4	-4
O=C(N/N=C/c1c(Cl)[nH]c2ccccc12)c1ccc2c(c1)OCCO2	5	-3	-10	-6	-2	29*
COC(=O)/C(=C(/F)Sc1cc(C)c(O)c(C)c1)C(F)(F)F	-3	16*	-3	-11	8	-6
CC(=O)Nc1ccc(S(=O)(=O)NC2=C(N3CCN(c4ccc(F)cc4)CC3)C(=O)c3ccccc3C2=O)cc1	12	-4	1	8	57*	16
COc1cc(OC)c(C2CC(=O)N3CN(c4ccccc4C)CSC3=C2C#N)cc1OC (centres undefined)	0	-21	2	7	36*	0
C/C(=N\NC(=O)c1ccc(N/N=C(\C)c2ccc(O)cc2)cc1)c1ccc(O)cc1	16	-1	-7	3	-19	28*
Cc1ccc(S(=O)(=O)N2CCN(C(=O)Cn3c(=O)cnc4ccccc43)CC2)cc1	nt	-2	-1	5	nt	37*
O=C1c2ccccc2C(=O)C12OC(c1ccccc1)C1(C(=O)c3ccccc3C1=O)C2c1ccc([N+](=O)[O-])cc1 (centres undefined)	-2	-9	0	3	-5	3
O=C(Nc1cccc([N+](=O)[O-])c1)Nc1cccc([N+](=O)[O-])c1	-5	0	-21	-25	-7	-7
CN(C)C(=O)c1cc(C(=O)c2ccccc2Cl)c[nH]1	-2	-1	-1	-6	-1	-1
CS(=O)(=O)N1N=C(c2ccccc2)CC1c1ccc2c(c1)OCO2 (centres undefined)	-7	-10	-9	-11	3	28*
SMILES	Fam108B counter	PAD4 FP inh	LYPLA1 inh	LYPLA2 counter	GSTO1 inh	PME-1 inh
CC(=O)Nc1sc(C)c(C)c1C(=O)OCC(=O)Nc1cccc(C)c1	nt	-8	nt	nt	nt	nt
O=C(CNC(=O)c1ccco1)OCN1C(=O)c2ccccc2C1=O	1	-1	-1	3	37*	0
Cc1cccc(CCNC(=O)C2CCC(=O)N(Cc3ccccc3F)C2)n1 (centres undefined)	-1	0	5	0	8	4
NS(=O)(=O)c1ccc(N=Nc2c[nH]c(=O)c(O)c2)cc1	4	3	-4	-9	64*	-66
Nc1c(O)cccc1C(=O)O	1	13	0	10	76*	0
CCC(C)N(CC(=O)Nc1cccc(C)c1C)C(=O)CCl (centres undefined)	3	1	-2	5	52*	-4
CC(=O)Nc1ccc(C=NNc2ccc([N+](=O)[O-])cc2S(=O)(=O)Nc2ccccc2C(=O)O)cc1	nt	-4	nt	nt	nt	nt
CCOC(=O)NNc1ccc2nonc2c1[N+](=O)[O-]	12	51*	-3	3	89*	4
CCOC(=O)c1c(C)oc2c1c(C=NC1CCS(=O)(=O)C1)c(O)c1ccccc12 (centres undefined)	1	-1	0	2	1	-1
CCCCc1c(C)c2ccc(OCC(C)=O)cc2oc1=O	0	-3	-3	-4	-9	-6
CC1=NN(C(=O)Cn2nc([N+](=O)[O-])c(Br)c2C)C(O)(C(F)(F)F)C1 (centres undefined)	3	-1	-2	5	-2	-5
Cc1cc(SCC(=O)N/N=C/c2ccc(O)c(O)c2O)c(C)cc1Br	10	4	-18	-6	18	31*
COc1cc(/C=N/NC(=O)c2ccc3c(c2)OCCO3)cc(Br)c1O	2	-5	1	3	8	3
Cc1ccc(S(=O)(=O)NCCNc2ccc(Br)c(C)c2)cc1	nt	-3	nt	nt	nt	nt
CCOC(=O)C(C)(C)N(Cc1cccc(C)c1)S(=O)(=O)c1ccc(Cl)c([N+](=O)[O-])c1	-2	-2	6	1	61*	7
CC(=O)N1CC=C2C(C#N)=C(N)C(C#N)(C#N)[C@H](c3ccoc3)[C@H]2C1	8	0	3	7	5	3
CCCc1cc(NC(=O)CCl)n(-c2ccccc2)n1	1	1	-1	-2	101*	3
CCCCCCCCN1[C@@H](CC(=O)OC)c2cc(F)ccc2S1(=O)=O	5	3	2	5	6	-3
Cn1c2cc(C#N)sc2c2cnn(Cc3ccc(F)cc3)c(=O)c21	nt	1	nt	nt	nt	nt
O=C(COC(=O)c1ccc(Br)cc1)NCc1ccccc1	2	1	-1	4	2	2
O=C(COC(=O)CCCN1C(=O)c2cccc3cccc(c23)C1=O)Nc1ccc(Cl)cc1	1	2	6	21	-5	30*
